Assay results taken from PubChem BioAssay.
Active and inactive are the calls of the source.

Legend:
[1] = test system: Plasmodium falciparum Sir2 (PF13_0152, Sir2A); assay: pfSir2 binders on small-molecule microarrays, primary screen, biochemical, small-molecule microarray, 635 nm fluorescence (AID 1098); settings: small-molecule microarray binding, fluorescence 635 nm; higher = more signal;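 note: score merges spot fluorescence intensity with its signal-to-noise ratio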
[2] = small-molecule microarray binders of probe aDKK1, primary screen, biochemical, biotinylated probe, 635/667 nm fluorescence (AID 1099); settings: higher = more signal;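 note: score merges 667nm spot fluorescence with signal to noise across triplicate slides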
[3] = small-molecule microarray binders of probe aCHRDL2, primary screen, biochemical, biotinylated probe, 635/667 nm fluorescence (AID 1100); settings: higher = more signal
[4] = splicing luciferase reporter signal modulators, primary screen, spliceosome inhibition project, cell-based, HEK293, splice +/- reporter (AID 1101); settings: luminescence, 24 h, higher = more signal, called active from +8 up or from −8 down;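 note: HEK293 cells carrying a splicing-competent luciferase reporter gene; test concentration not given here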
[5] = target: Fibroblast growth factor 10 (Homo sapiens) (UniProt O15520); assay: FGF10 binders on small-molecule microarrays, primary screen, biochemical, small-molecule microarray, 635 nm fluorescence (AID 1102); settings: FGF10 binding, fluorescence 635 nm, higher = more signal
[6] = test system: glycogen synthase kinase-3 (GSK3A per assay name; protocol says GSK3B); assay: GSK3 binders on small-molecule microarrays, primary screen, biochemical, small-molecule microarray, 635 nm fluorescence, GSK3A (AID 1103); settings: small-molecule microarray binding, fluorescence 635 nm; higher = more signal; note: the record names both GSK3A and GSK3B
[7] = target: Epidermal growth factor receptor (Homo sapiens) (UniProt P00533); assay: EGFR binders on small-molecule microarrays, primary screen, biochemical, small-molecule microarray, 635 nm fluorescence (AID 1104); settings: EGFR binding, higher = more signal;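 note: score merges 667 nm emission intensity with spot signal to noise over triplicate slides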
[8] = target: Follistatin-related protein 3 (Homo sapiens) (UniProt O95633); assay: FSTL3 binders on small-molecule microarrays, primary screen, biochemical, small-molecule microarray, 635 nm fluorescence (AID 1105); settings: FSTL3 binding, higher = more signal;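 note: score merges emission near 667 nm and signal to noise per printed spot across three slides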
[9] = target: Dickkopf-related protein 1 (Homo sapiens) (UniProt O94907); assay: DKK1 binders on small-molecule microarrays, primary screen, biochemical, small-molecule microarray, 635 nm fluorescence scan (AID 1106); settings: DKK1 binding, higher = more signal;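 note: score merges emission near 667 nm with signal to noise over three replicate slides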
[10] = test system: Inhibin beta A chain (activin A); assay: INHBA (activin A) binders on microarrays, primary screen, biochemical, small-molecule microarray, 635 nm fluorescence scan (AID 1107); settings: small-molecule microarray binding, higher = more signal;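 note: mouse activin A protein probed at 4.33 µg/mL on printed slides; score merges bound-protein fluorescence near 667 nm with spot signal-to-noise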
[11] = test system: Human papillomavirus type 1a protein E7 (residues 44-93); assay: HPV1a E7 fragment binders on microarrays, primary screen, biochemical, small-molecule microarray, residues 44-93, 635 nm fluorescence (AID 1108); settings: small-molecule microarray binding, fluorescence 635 nm; higher = more signal;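 note: E7 fragment applied at 1 µg/mL in TBST for 1 h at 4 C; score combines spot fluorescence with its signal to noise ratio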
[12] = modulators of HCV replicon luciferase signal, primary screen, HCV replication inhibitor project, Huh7 cells, luciferase reporter (AID 1109); settings: 48 h, higher = more signal;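 note: huh7 hepatoma cells harbouring a luciferase neomycin HCV replicon reporter; luciferase luminescence as measure of HCV replicon replication; test concentration not given here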
[13] = target: Left-right determination factor 2 (Homo sapiens) (UniProt O00292); assay: LEFTY2 binders on small-molecule microarrays, primary screen, biochemical, small-molecule microarray, 635 nm fluorescence scan (AID 1110); settings: LEFTY2 binding, higher = more signal
[14] = target: Calmodulin-1 (Homo sapiens) (UniProt P0DP23); assay: CALM1 binders on microarrays, EGTA buffer, profiling panel, biochemical, small-molecule microarray, Cy5-labelled CALM1 (AID 1111); settings: Cy5-CALM1 binding fluorescence, higher = more signal;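 note: labelled calmodulin applied in Tris saline Tween buffer holding calcium plus EGTA and DTT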
[15] = target: Calmodulin-1 (Homo sapiens) (UniProt P0DP23); assay: calcium-bound CALM1 binders on microarrays, profiling panel, artefact control for SMM control-protein annotation, biochemical, small-molecule microarray, Cy5-labelled CALM1, plus calcium (AID 1112); settings: Cy5-CALM1 binding fluorescence, higher = more signal;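 note: score merges spot fluorescence with signal to noise from triplicate slides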
[16] = small-molecule microarray binders of probe aWnt5a, primary screen, biochemical, biotinylated probe, 635/667 nm fluorescence (AID 1113); settings: higher = more signal;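 note: score merges 667 nm fluorescence intensity with signal-to-noise per printed feature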
[17] = small-molecule microarray binders of probe aShh, primary screen, biochemical, biotinylated probe, 635/667 nm fluorescence (AID 1114); settings: higher = more signal;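 note: probe is biotin-labelled aShh protein from a stem cell growth factor screen; measures binding of labelled protein to compounds printed on the slide; score merges feature fluorescence at 667 nm with signal-to-noise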
[18] = small-molecule microarray binders of probe aNog, primary screen, biochemical, biotinylated probe, 635/667 nm fluorescence (AID 1115); settings: higher = more signal;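 note: probe is biotinylated aNog protein used at 0.15 µg/mL for 1 h at 4 C; z-score combines 667 nm fluorescence of each spot with its signal to noise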
[19] = target: Torsin-1A-interacting protein 1 (Homo sapiens) (UniProt Q5JTV8); assay: LAP1 binders from COS7 cell lysate, primary screen, small-molecule microarray, 635/667 nm fluorescence (AID 1116); settings: COS7-hLAP1 lysate binding, 635 nm fluorescence, higher = more signal
[20] = target: Alpha-bungarotoxin (Bungarus multicinctus) (UniProt P60615); assay: alpha-bungarotoxin binders on microarray, profiling panel, artefact control for SMM control protein annotation, biochemical, small-molecule microarray, Alexa647 label, 635/667 nm fluorescence (AID 1117); settings: alpha-BTX-A647 binding fluorescence, higher = more signal
Chain of Alpha-bungarotoxin (Bungarus multicinctus) (P60615 whole entry, looked up): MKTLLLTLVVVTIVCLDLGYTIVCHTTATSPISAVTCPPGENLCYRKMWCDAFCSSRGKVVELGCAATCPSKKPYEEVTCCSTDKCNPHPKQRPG

Chain of Follistatin-related protein 3 (Homo sapiens) (O95633 whole entry, looked up): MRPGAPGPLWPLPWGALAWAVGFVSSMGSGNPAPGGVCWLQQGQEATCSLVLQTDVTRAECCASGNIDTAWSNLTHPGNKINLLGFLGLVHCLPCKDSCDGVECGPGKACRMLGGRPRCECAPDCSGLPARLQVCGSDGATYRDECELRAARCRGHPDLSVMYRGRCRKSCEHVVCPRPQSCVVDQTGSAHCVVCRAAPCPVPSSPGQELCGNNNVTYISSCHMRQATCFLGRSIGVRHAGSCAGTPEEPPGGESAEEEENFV
Chain of Epidermal growth factor receptor (Homo sapiens) (P00533 whole entry, looked up): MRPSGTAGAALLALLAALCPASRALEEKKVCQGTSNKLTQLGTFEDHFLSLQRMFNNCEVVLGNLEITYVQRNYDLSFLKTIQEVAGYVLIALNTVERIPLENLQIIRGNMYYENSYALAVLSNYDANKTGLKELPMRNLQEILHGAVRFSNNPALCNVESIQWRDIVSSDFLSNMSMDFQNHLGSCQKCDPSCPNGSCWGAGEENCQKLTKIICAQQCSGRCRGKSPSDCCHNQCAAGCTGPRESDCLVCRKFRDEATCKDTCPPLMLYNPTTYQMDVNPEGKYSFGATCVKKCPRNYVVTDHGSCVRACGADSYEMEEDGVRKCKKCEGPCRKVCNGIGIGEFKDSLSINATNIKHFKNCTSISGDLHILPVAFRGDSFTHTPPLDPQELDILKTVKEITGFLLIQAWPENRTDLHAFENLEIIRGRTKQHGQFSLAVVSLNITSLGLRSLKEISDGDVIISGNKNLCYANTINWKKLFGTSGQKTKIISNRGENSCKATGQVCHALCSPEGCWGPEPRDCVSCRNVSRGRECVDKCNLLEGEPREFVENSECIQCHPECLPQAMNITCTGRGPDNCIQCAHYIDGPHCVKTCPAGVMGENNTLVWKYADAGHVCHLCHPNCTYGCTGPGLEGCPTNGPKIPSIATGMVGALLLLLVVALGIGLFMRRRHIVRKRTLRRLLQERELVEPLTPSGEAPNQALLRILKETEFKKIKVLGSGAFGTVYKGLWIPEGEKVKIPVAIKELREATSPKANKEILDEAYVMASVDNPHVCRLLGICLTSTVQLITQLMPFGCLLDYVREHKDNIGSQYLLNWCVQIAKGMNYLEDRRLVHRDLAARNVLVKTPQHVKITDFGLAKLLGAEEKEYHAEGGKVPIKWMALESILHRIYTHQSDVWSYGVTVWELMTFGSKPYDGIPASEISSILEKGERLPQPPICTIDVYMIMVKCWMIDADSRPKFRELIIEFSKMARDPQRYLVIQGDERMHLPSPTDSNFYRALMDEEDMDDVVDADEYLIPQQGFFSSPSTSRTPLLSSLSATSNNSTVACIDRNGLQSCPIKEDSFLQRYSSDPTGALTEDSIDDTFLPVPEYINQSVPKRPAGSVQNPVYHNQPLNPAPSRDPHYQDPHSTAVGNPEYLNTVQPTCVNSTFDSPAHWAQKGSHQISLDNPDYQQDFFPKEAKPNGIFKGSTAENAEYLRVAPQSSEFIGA
Chain of Dickkopf-related protein 1 (Homo sapiens) (O94907 whole entry, looked up): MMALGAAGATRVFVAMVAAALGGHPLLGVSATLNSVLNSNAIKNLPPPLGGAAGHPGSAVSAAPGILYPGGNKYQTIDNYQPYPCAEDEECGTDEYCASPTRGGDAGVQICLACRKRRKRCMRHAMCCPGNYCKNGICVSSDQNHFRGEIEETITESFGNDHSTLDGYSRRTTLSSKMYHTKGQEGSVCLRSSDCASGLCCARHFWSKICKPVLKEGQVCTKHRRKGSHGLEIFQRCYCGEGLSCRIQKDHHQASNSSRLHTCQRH
Chain of Fibroblast growth factor 10 (Homo sapiens) (O15520 whole entry, looked up): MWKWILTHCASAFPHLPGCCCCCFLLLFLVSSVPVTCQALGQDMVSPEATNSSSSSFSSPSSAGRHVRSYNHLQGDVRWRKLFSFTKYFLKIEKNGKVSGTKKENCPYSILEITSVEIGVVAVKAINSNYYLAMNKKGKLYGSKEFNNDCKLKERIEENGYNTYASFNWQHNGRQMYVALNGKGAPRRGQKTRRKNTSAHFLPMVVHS
Chain of Torsin-1A-interacting protein 1 (Homo sapiens) (Q5JTV8 whole entry, looked up): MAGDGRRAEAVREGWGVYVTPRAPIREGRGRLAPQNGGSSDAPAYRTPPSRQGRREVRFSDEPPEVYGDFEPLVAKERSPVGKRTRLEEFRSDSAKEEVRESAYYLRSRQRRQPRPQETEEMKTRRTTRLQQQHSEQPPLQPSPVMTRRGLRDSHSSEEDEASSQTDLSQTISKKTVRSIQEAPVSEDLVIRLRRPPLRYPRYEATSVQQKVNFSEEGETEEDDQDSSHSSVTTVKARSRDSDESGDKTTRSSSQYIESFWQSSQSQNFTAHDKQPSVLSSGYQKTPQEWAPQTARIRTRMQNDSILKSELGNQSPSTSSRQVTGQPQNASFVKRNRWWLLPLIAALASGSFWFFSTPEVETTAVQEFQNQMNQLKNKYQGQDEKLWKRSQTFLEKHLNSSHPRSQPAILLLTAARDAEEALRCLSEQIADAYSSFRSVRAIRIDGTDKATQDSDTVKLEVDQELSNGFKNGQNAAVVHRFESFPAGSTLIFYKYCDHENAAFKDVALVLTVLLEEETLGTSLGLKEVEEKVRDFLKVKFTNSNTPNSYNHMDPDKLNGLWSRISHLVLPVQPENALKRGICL
Chain of Left-right determination factor 2 (Homo sapiens) (O00292 whole entry, looked up): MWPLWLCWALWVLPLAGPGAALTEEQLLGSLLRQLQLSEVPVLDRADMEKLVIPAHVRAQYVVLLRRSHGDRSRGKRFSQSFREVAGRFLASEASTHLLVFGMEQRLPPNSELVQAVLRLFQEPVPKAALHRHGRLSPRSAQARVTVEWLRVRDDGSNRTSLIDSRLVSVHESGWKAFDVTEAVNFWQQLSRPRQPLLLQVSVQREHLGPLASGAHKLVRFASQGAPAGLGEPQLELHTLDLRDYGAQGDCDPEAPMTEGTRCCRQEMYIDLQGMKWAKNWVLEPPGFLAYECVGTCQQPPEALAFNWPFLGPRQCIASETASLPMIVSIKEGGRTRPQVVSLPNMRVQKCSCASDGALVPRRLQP

SMILES	composite z-score [1]	composite z-score [2]	composite z-score [3]	z-score [4]	composite z-score [5]	composite z-score [6]	composite z-score [7]	composite z-score [8]	composite z-score [9]	composite z-score [10]	composite z-score [11]	z-score [12]	composite z-score [13]	composite z-score [14]	composite z-score [15]	composite z-score [16]	composite z-score [17]	composite z-score [18]	composite z-score [19]	composite z-score [20]
CO[C@H]1O[C@H](CO)[C@@H](OC(=O)Nc2ccccc2)[C@H](OC(=O)c2cc3ccccc3[nH]2)[C@H]1OC(=O)c1cc2ccccc2[nH]1	0.494	0.576	0.759	-0.447 (inactive)	1.35	0.126	-0.551	0.306	0.201	0.9	0.0679	-2.05	0.165	0.204	0.47	0.0642	0.14	-0.367	0.621	0.326
CCOC(=O)C[C@H]1[C@H](OC(=O)c2cc3ccccc3oc2=O)[C@@H](NC(=O)c2ccc3ccccc3n2)c2cc(OCCCO)ccc2N1C(=O)Cc1ccc(OC)cc1	0.915	-0.207	-0.427	-0.362 (inactive)	1.01	1.06	0.442	1.2	0.707	0.288	1.23	-1.96	0.735	0.228	-0.653	0.0297	-0.0119	-0.0428	0.726	0.981
O=C1C2C=CC(C(O)c3cccc(O)c3)N(Nc3ccc([N+](=O)[O-])cc3)C2C(=O)N1c1ccccc1 (stereo not given)	0.367	0.158	0.451	0.663 (inactive)	1.07	0.672	0.254	0.444	0.239	0.199	0.939	-0.278	0.183	0.0968	0.219	-0.0462	0.0022	-0.163	0.26	1.13
COC(=O)[C@@]1(Cc2ccc(OC)cc2)[C@H]2c3cc(C(=O)N4CCCC4)n(CCO)c3C[C@H]2CN1C(=O)c1ccccc1	0.333	0.798	0.888	-1.14 (inactive)	0.717	0.483	0.0327	0.155	-0.418	0.45	1.1	-0.474	-0.352	0.841	0.173	0.433	0.305	1.85	1.47	0.365
C#CCN([C@@H](Cc1ccccc1)C(=O)OC)[C@@H](/C=C/C1CC1)[C@H](O)Cc1ccccc1	-0.437	-0.575	0.37	0.414 (inactive)	-0.496	-0.489	-0.473	-0.494	-0.185	1.49	-0.447	-3.13	0.0156	-0.979	-1.54	-0.217	-0.0553	-0.352	0.483	0.0673
COC(=O)[C@]1(CCS(=O)(=O)c2ccccc2)N=C(c2ccc(OCCCO)cc2)O[C@@H]1c1ccccc1N=[N+]=[N-]	1.62	0.99	1.12	-0.571 (inactive)	1.3	1.3	0.416	1.2	0.666	0.199	-0.0608	-2.55	0.744	1.73	0.785	0.0655	0.232	0.897	0.815	2.06
COc1cccc(C)c1NC(=O)O[C@H]1[C@H](OC(=O)Nc2ccccc2-c2ccccc2)[C@H](OC(=O)Nc2ccccc2-c2ccccc2)[C@@H](OC)O[C@@H]1CO	0.861	0.796	0.549	0.118 (inactive)	1.18	1.33	0.649	1.3	0.717	0.729	1.41	-2.36	0.679	1.72	0.11	0.0304	-0.0192	-0.518	1.26	0.688
CS(=O)(=O)CCOC(=O)C1=CC(CCCO)=CC(c2ccc(CN3CCCC3)cc2)N(Cc2sc3ccccc3c2Cl)C=C1C(=O)OCCS(C)(=O)=O (stereo not given)	1.37	0.518	-0.0725	0.576 (inactive)	1.34	1.33	0.558	1	0.858	1.34	0.611	-2.64	1.12	2.26	0.91	-0.0297	0.318	1.49	2.83	2.86
CC[C@@H]1O[Si](C(C)C)(C(C)C)c2c1cc(-c1cc(C)c(OC)c(C)c1)nc2-c1ccc(Oc2ccccc2)cc1	-0.551	0.825	-0.0144	-0.166 (inactive)	0.0008	-0.732	-0.451	-0.452	-0.497	0.135	-0.871	-0.748	-0.389	-0.162	0.0543	-0.117	-0.299	-0.103	-0.386	0.0748
C=CCN1C(=O)[C@]2(CCS(=O)(=O)c3ccccc3)N=C(c3ccc(OCCCO)cc3)O[C@@H]2c2ccccc21	1.38	-0.317	0.7	-1.81 (inactive)	0.732	1.29	0.387	1.43	0.466	1.18	1.29	-2.68	0.59	2.17	-0.493	-0.0268	0.365	0.033	1.68	1.2
CCOC(=O)C1=C[C@@H](C(C)C)N(S(=O)(=O)c2ccc(C)cc2)[C@H]1c1ccc(C(F)(F)F)cc1	0.794	0.374	0.703	0.317 (inactive)	0.896	0.898	0.593	1.39	0.441	0.372	1.4	-0.972	0.499	1.07	-0.0824	-0.0607	0.296	0.868	0.76	1.06
